Several values for one entry are separate records, joined by “and”; a condition that tells them apart may be missing. Equal values may be shown once. The campaign covered roughly 230,000 compounds. About 3,600 (1.6%) were called active. Roughly 15% stayed inconclusive and do not appear here. Calls come from the whole dose curve; as a rule, active = well fitted inhibition curve with a large enough effect (not every such curve was filed as active); inconclusive = small, poorly fitted or top-dose-only effect, or another doubt; inactive = no such curve, though single readings can be large or run the other way. The list comes from a sample in which actives are over-represented; it also holds similar structures and randomly drawn compounds. Where a structure was tested more than once in an assay, its records may differ in their call.
These molecules were tested against Lysine-specific demethylase 4E (Homo sapiens) (UniProt B2RXH2) (assay: qHTS Assay for Inhibitors of Human Jumonji Domain Containing 2E (JMJD2E)). Conditions: JMJD2E catalytic domain, FDH-coupled NADH fluorescence (FDH is formaldehyde dehydrogenase); series mostly up to 57.1 µM; activity change, negative = inhibition: at the top concentration.
Chain of Lysine-specific demethylase 4E (Homo sapiens) (B2RXH2 1-337 limits assumed): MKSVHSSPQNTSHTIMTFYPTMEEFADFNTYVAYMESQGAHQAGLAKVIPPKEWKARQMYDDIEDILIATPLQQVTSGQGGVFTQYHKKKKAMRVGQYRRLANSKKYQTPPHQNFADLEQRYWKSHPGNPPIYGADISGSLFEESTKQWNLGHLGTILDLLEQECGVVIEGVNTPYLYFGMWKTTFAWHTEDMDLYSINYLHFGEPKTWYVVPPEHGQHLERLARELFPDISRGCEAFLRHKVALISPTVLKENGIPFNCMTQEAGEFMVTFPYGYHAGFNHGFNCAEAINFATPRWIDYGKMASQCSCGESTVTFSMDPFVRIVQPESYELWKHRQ
Note: nearly all actives have a fitted effect of over 50% in size.
Potency is the fitted concentration of half-maximal effect.
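Throughout, for activity change, negative = inhibition: 0% = wells with enzyme and -100% = buffer wells without enzyme.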

SMILES | activity change, negative = inhibition | Potency
O=C(CCCN1C(=O)/C(=C/c2ccco2)SC1=S)Nc1ccccc1 | -7.15% (inactive) | –
CN(c1ccccn1)c1ncnc2[nH]ncc12 | -4.74% (inactive) | –
CC(C)[C@@H](CC(=O)N[C@@H]1CCNC[C@H]1C(=O)N[C@H](CC(=O)N[C@@H](CCC(=O)O)CC(=O)O)Cc1ccccc1)NC(=O)C[C@H](CO)NC(=O)[C@@H]1CNCC[C@H]1N | -2.84% (inactive) | –
O=C(Nc1cccc(S(=O)(=O)NC2=NCCC2)c1)C1CCCCC1 | 3.5% (inactive) | –
O=C1CCCC(O)=C1N=Nc1ccc(S(=O)(=O)N2CCOCC2)cc1 | -24.2% (inactive) | –
Cc1ccc(CN2CCN(Cc3cn(C)nc3-c3ccccc3)CC2CCO)o1 (configuration not stated) | -0.595% (inactive) | –
Cc1ccc2cc(/C=N/NC(=O)[C@@H]3CCCN3)c(Cl)nc2c1 | -2.24% (inactive) | –
O=C(Nc1ccc(F)cc1)c1cc2c(s1)CCCC2 | 0.588% (inactive) | –
NC(=O)COc1ccc(NC(=O)c2ccccc2-c2ccccc2)cc1 | -9.16% (inactive) | –
CCCN(CCc1ccccc1)C1CCc2c(O)cccc2C1 (configuration not stated) | 1.38% (inactive) | –
Cn1c(=O)c2c(-c3cccc(Br)c3)c(C#N)c(N)nc2n(C)c1=O | 2.47% (inactive) | –
COc1ccc(CCNS(=O)(=O)c2cccc3cccnc23)cc1OC | 8.86% (inactive) | –
Oc1ccc(/C=N/Nc2nc(-c3ccccc3F)nc3ccccc23)c(O)c1 | -27.2% (inactive) | –
Cc1ccc(/C=N/NC(=O)CSc2nc3ccccc3o2)cc1 | 1.12% (inactive) | –
Cc1nnc(N/N=C/c2ccccn2)[nH]c1=O | – | 7.94 µM (active)
Cc1cccc(C)c1NC(=S)N(Cc1cccnc1)Cc1ccccc1Cl | 2.9% (inactive) | –
c1ccc(-n2cccc2)c(N2CCCCC2)c1 | 7.49% (inactive) | –
CCN(CC)CCNC(=O)c1sc2ncn(CC(=O)Nc3ccc(C)c(Cl)c3)c(=O)c2c1C | -11.2% (inactive) | –
O=C(/C=C/c1ccc(Cl)c([N+](=O)[O-])c1)c1cccnc1 | 4.53% (inactive) | –
Cc1ccc(NC(=O)COc2ccc(-n3ccnc3)cc2)cc1Cl | 1.53% (inactive) | –
CSc1c(SCc2ccccc2)cnn(Cc2ccccc2)c1=O | – | 12.6 µM (active)
COc1ccccc1OCCNCC(O)COc1cccc2[nH]c3ccccc3c12 (configuration not stated) | – | inactive and 25.1 µM (active)
O=c1c2ccccc2c(-c2ccccc2)nn1Cc1ccccc1 | -8.38% (inactive) | –
CCn1cc(C(=O)NCCCN2CCCCCC2)c(=O)c2cc(S(=O)(=O)N3CCc4ccccc4C3)ccc21 | – | 25.1 µM (active)

SMILES | activity change, negative = inhibition | Potency
O=C(Nc1cc(N2CCOCC2)ncn1)NC1(C(F)(F)F)Oc2ccc(Cl)cc2O1 (configuration not stated) | – | 14.1 µM (active)
Cc1nnc(SC(C(=O)c2ccccc2)c2ccccc2)[nH]c1=O (configuration not stated) | -1.45% (inactive) | –
COCCN1C=C2C(=O)C(C)(OC(=O)C3CCCC3)C(=O)C=C2C=C1c1ccsc1 (configuration not stated) | – | 3.55 µM (active)
Oc1ccc(N=Cc2sc3ccccc3c2Cl)cc1 | – | 12.6 µM (active)
O=C(O)CCCCCCCCCC[n+]1ccccc1 | -3.66% (inactive) | –
Cc1ccccc1OCC(O)CN1CCN(c2ccccn2)CC1 (configuration not stated) | -7.16% (inactive) | –
CCc1cc(CNC(=O)CC2C(=O)NCCN2Cc2ccccc2C(F)(F)F)on1 (configuration not stated) | -22.1% (inactive) | –
O=C(C[n+]1ccc2c(c1)nnn2-c1ccccc1)c1ccc(Cl)cc1 | 9.12% (inactive) | –
Cn1c(CO)cnc1SCc1ccccc1 | -1.07% (inactive) | –
COc1ccc(CNC(=O)CCC(=O)Nc2nnc(C(C)C)s2)cc1 | -15.9% (inactive) | –
CCC(=O)/C=C1\Sc2ccccc2N1CC | -12.4% (inactive) | –
ON=C1/C(=N\O)CC2(C/C1=N/O)OCCO2 | – | 7.08 µM (active)
CC(C)N1CCC(=NNc2ccc([N+](=O)[O-])cc2S(=O)(=O)N2CCOCC2)CC1 | -24.1% (inactive) | –
Cc1noc(COc2ccccc2OCC(O)CNC(C)(C)C)n1 (configuration not stated) | -6.31% (inactive) | –
Cn1c(SCC(=O)Nc2ccc(Cl)cc2)nc(O)cc1=O | 1.98% (inactive) | –
O=c1ccnc(Nc2ccc(Cl)cc2)[nH]1 | 3.06% (inactive) | –
Cc1nnsc1C(=O)N/N=C/c1ccccc1Cl | 2.37% (inactive) | –
CCOc1ccccc1N=C1NC(=O)CS1 | 2.61% (inactive) | –
CC(C)(C)OC(=O)NCCCCCC(=O)N/N=C/c1coc2ccccc2c1=O | 2.67% (inactive) | –
COc1ccccc1C(=O)CSc1cccc[n+]1[O-] | -5.39% (inactive) | –
Oc1cc2c(cc1O)CN(C(=S)NCCc1ccc(Cl)cc1)CCC2 | – | 28.2 µM (active)
Oc1ccc2ccccc2c1C=Nc1ccccc1 | -5.63% (inactive) | –
CCNC(=O)CC1C(=O)N(c2ccc(OC)cc2)C(=S)N1CCc1ccncc1 (configuration not stated) | -7.56% (inactive) | –
Cn1c(SCC(=O)N/N=C/c2ccc(O)c(O)c2)nc2ccccc21 | – | 25.1 µM (active)

SMILES | activity change, negative = inhibition | Potency
Cc1cc(N2CCN(c3ccc(F)cc3)CC2)n2ncnc2n1 | 4.37% (inactive) | –
NC(=O)c1ccc(N2CCOCC2)nc1 | 1.96% (inactive) | –
COc1ccc(Cc2nnc(N/N=C/c3ccccc3O)[nH]c2=O)cc1OC | – | 6.31 µM (active)
CCCCCCCC(=O)OC(CN1CCCCCC1)CN1CCCC1=O (configuration not stated) | 1.81% (inactive) | –
CC1(OC(=O)C2CCCC2)C(=O)C=C2C=C(c3ccc(C#N)cc3)OC=C2C1=O (configuration not stated) | -0.534% (inactive) | –
CC(OC(=O)c1ccc(NS(=O)(=O)c2ccc3[nH]c(=O)[nH]c3c2)cc1)C(=O)Nc1cccc(Cl)c1Cl (configuration not stated) | -4.34% (inactive) | –
COc1ccc(/C(O)=C2/C(=O)C(=O)N(CCCN(C)C)C2c2ccccc2)cc1OC (configuration not stated) | -12.7% (inactive) | –
O=c1c(-c2ccc(Cl)cc2)[n+]([O-])c2ccccc2n1OCc1nc2ccccc2[nH]1 | -4.14% (inactive) | –
CC(=O)c1nnn(-c2ccc(Cl)cc2C#N)c1C | 2% (inactive) | –
O=C(COC(=O)c1ccc[nH]c1=O)Nc1ccc2c(c1)OC(F)(F)O2 | -31.1% (inactive) | –
COc1c(O)cc2oc(-c3ccc(O)c(O)c3)cc(=O)c2c1O | – | 10 µM (active)
CCOc1cccc(/C=N/N2C(=O)CSC2=S)c1O | – | 31.6 µM (active)
COc1ccc2c(=O)cc(-c3ccccc3)oc2c1O | -1.03% (inactive) | –
CCOc1ccc(/C=N/NC(=O)CSc2ccccn2)cc1O | -4.84% (inactive) | –
Oc1c(Br)cccc1/C=N/Nc1c(F)c(F)c(F)c(F)c1F | 0.236% (inactive) | –
Cc1ccc(NC(=O)/C(=C\c2ccccc2)NC(=O)c2ccco2)cc1 | 8.1% (inactive) | –
O=c1c2ccccc2nc(N/N=C/c2ccccc2)n1O | -8.4% (inactive) | –
CCOc1cccc(/C=N/NC(=S)NCCN2CCOCC2)c1O | – | 35.5 µM (active)
Cc1cc(C)c(NC(=O)CS(=O)CC(=O)Nc2cccnc2)c(C)c1 (configuration not stated) | -1.38% (inactive) | –
COc1cc(C2C(C#N)=C(C)NC3=C2C(=O)CC(C)(C)C3)ccc1O (configuration not stated) | – | 12.6 µM (active)
Cc1c(Cl)cccc1NC(=S)N(Cc1ccccc1)Cc1cccnc1 | 4.24% (inactive) | –
S=C(NCCc1ccccc1)N1CCCCC1 | 0.522% (inactive) | –
O=C(NCc1ccco1)O[C@@H]1C(=O)c2cc(Br)ccc2O[C@H]1c1ccc2c(c1)OCO2 | 17.8% (inactive) | –
S=c1[nH]nc(COc2ccccc2)n1-c1ccccc1 | -9.54% (inactive) | –

Source: PubChem BioAssay AID2147 (National Center for Advancing Translational Sciences (NCATS), 2009)
